Experiment [1] concerns CRL-7250. Put plainly: Cytotoxic Profiling of Annotated Libraries Using Quantitative High-Throughput Screening (AID 1296008). Also: nearly all actives have a fitted effect of over 60% in size. As to max response: % is scaled to controls: 0 for no effect and ±100 for the full control effect. The conditions noted are these: Five cell lines viability, CellTiter-Glo ATP luminescence, 48-72 h; max response: hits give low values. In outline:
(§1)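 Cells exposed to compounds for 48 or 72 hr at 37 degrees Celsius. Viability read as ATP-coupled luminescence with CellTiter-Glo after 10 min at room temperature.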
A general note: ATP-based viability assays read luminescence as a measure of living cells.

Experiment [2] concerns HaCat. The experiment is described as above. The conditions noted are these: Five cell lines viability, CellTiter-Glo ATP luminescence, 48-72 h; max response: hits give low values. In outline: as §1
In experiment [3] the test system is KB-3-1. Described as above. The conditions noted are these: Five cell lines viability, CellTiter-Glo ATP luminescence, 48-72 h; max response: hits give low values. The gist of the method:
as §1

Experiment [4] concerns NIH3T3. The description is as above. The conditions noted are these: Five cell lines viability, CellTiter-Glo ATP luminescence, 48-72 h; max response: hits give low values. In outline: as §1
The test system of experiment [5] is MCC-13. Put plainly: qHTS assay to identify novel small-molecules to repurpose for Merkel cell carcinoma treatment (AID 1296009). Also: nearly all actives have a fitted effect of over 60% in size. The conditions noted are these: MCC and control cell lines, CellTiter-Glo viability, 72 h; series mostly up to 46 µM. In outline:
(§2)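 Cells were treated for 72 hr at 37 degree celsius with compounds in 8- or 11-point dose response. Viability was read by CellTiter-Glo luminescence, normalized to no-cell (cytotoxicity) and DMSO controls.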
In general terms: Quantitative high-throughput screening tests each substance at several concentrations.

The subject of experiment [6] is MCC-26. Described as above. The conditions noted are these: MCC and control cell lines, CellTiter-Glo viability, 72 h; series mostly up to 46 µM. In outline: as §2
The subject of experiment [7] is MKL-1. The experiment is described as above. The conditions noted are these: MCC and control cell lines, CellTiter-Glo viability, 72 h; series mostly up to 46 µM. In outline: as §2
For experiment [8], the system named is MKL-2. The experiment is described as above. The conditions noted are these: MCC and control cell lines, CellTiter-Glo viability, 72 h; series mostly up to 46 µM. In outline:
as §2

The subject of experiment [9] is NIH3T3. The description is as above. The conditions noted are these: MCC and control cell lines, CellTiter-Glo viability, 72 h; at 44.8 µM (top of the series) unless noted. In outline: as §2
Experiment [10] relates to UISO. The experiment is described as above. The conditions noted are these: MCC and control cell lines, CellTiter-Glo viability, 72 h; series mostly up to 46 µM. In outline: as §2
The test system of experiment [11] is WaGa. Described as above. The conditions noted are these: MCC and control cell lines, CellTiter-Glo viability, 72 h; series mostly up to 46 µM. The gist of the method:
as §2

Experiment [12] has as its system CAOV3. Put plainly: Primary qHTS to identify gynecologic anti-cancer compounds using libraries of approved drugs and bioactive compounds (AID 1345084). Also: nearly all actives have a fitted effect of over 55% in size. The conditions noted are these: Gynecologic cancer cell panel viability, ATPlite luminescence, 48 h; series mostly up to 57.5 µM. The gist of the method: (§3)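 ATP-based viability (ATPlite), 1,000 cells/well, 16 h pre-incubation, 48 h compound at 37 C, 5% CO2, 15 min RT before read.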

The test system of experiment [13] is TAB113. The experiment is described as follows: qHTS profiling for inhibitors of Plasmodium falciparum proliferation (AID 504749). Also: nearly all actives have a fitted effect of over 60% in size. The conditions noted are these: P. falciparum in erythrocytes, SYBR Green DNA, 72 h; series mostly up to 28.7 µM. The gist of the method: (§4)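 P. falciparum-infected erythrocytes (0.3% parasitemia, 2.5% hematocrit) incubated with compound 72 h at 37 C, 5% CO2. Parasite DNA detected by SYBR Green after lysis, overnight at room temperature; normalised to 0.29 uM artemisinin and DMSO.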

Experiment [14] deals with TAB165. Described as above. The conditions noted are these: P. falciparum in erythrocytes, SYBR Green DNA, 72 h; series mostly up to 28.7 µM. The gist of the method:
as §4

The subject of experiment [15] is W2. The experiment is described as above. The conditions noted are these: P. falciparum in erythrocytes, SYBR Green DNA, 72 h; series mostly up to 28.7 µM. The gist of the method:
as §4

In experiment [16] the test system is HEK293. Put plainly: Cytotoxic Profiling of Annotated Libraries Using Quantitative High-Throughput Screening (AID 1296008). Also: nearly all actives have a fitted effect of over 60% in size. As to max response: % is scaled to controls: 0 for no effect and ±100 for the full control effect. The conditions noted are these: Five cell lines viability, CellTiter-Glo ATP luminescence, 48-72 h; max response: hits give low values. In outline:
as §1

For experiment [17], the system named is C33A. Put plainly: Primary qHTS to identify gynecologic anti-cancer compounds using libraries of approved drugs and bioactive compounds (AID 1345084). Also: nearly all actives have a fitted effect of over 55% in size. The conditions noted are these: Gynecologic cancer cell panel viability, ATPlite luminescence, 48 h; series mostly up to 57.5 µM. In outline: as §3
Experiment [18] concerns CASKI. The experiment is described as above. The conditions noted are these: Gynecologic cancer cell panel viability, ATPlite luminescence, 48 h; series mostly up to 57.5 µM. In outline:
as §3

Experiment [19] deals with HACAT. Put plainly: qHTS assay to identify novel small-molecules to repurpose for Merkel cell carcinoma treatment (AID 1296009). Also: nearly all actives have a fitted effect of over 60% in size. The conditions noted are these: MCC and control cell lines, CellTiter-Glo viability, 72 h; at 44.8 µM (top of the series) unless noted. In outline: as §2

Where “and” joins values, the source holds several entries; their conditions need not be identical. Equal entries are not always repeated. Results filed as inconclusive are left out. Values without a mark were called inactive. Calls of active or inactive are those of the source. Calls follow the shape of the dose curve; as a rule, active = well fitted curve in the direction sought with a large enough effect; inconclusive = small, poorly fitted or top-dose-only effect, or another doubt; inactive = no such curve, though single readings can be large; an effect the other way counts as inactive or inconclusive.
Potency is read from the fitted curve at half-maximal effect.

With `CCC(=O)O[C@]1(C(=O)CO)CC[C@H]2[C@@H]3CCC4=CC(=O)CC[C@]4(C)[C@@H]3CC[C@@]21C`, the Potency in [1] is 13.2 µM (active). The max response in experiment [2] was -31%; in [3], 0.702%. The compound was classed as inactive in experiment [4] and in [9]. The Potency result in experiment [5], in [6], in [7], in [8], in [10] and in experiment [11] was “inactive” in each case.

For the compound `Cc1ccn(-c2ccc(-c3ncco3)cc2)c(=O)c1-c1ccc2nc(N)ncc2c1`, the Potency was 1.66 µM (active) and 5.17 µM (active) in experiment [1]; 16.6 µM (active) and 6.51 µM (active) in experiment [4]. Further, the max response in [2] was -12.1% and -22.1%; in experiment [3], 0.602% and 6.68%. Further, the Potency result in experiment [5], in [7], in experiment [11] and in experiment [12] was “inactive” each time.

Turning to `CC1=C(/C=C/C(C)=C/C=C/C(C)=C/C(=O)Nc2ccc(O)cc2)C(C)(C)CCC1`, the Potency in experiment [13] was 11.2 µM (active); in experiment [14], 10 µM (active); in experiment [15], 5.36 µM (active); in experiment [1] it was 16.8 µM (active); in [16], 5.96 µM (active); in experiment [4], 21.1 µM (active). Moreover, the Potency is 26.6 µM (active) in experiment [7]; 10.6 µM (active) in [8]; 9.44 µM (active) in experiment [10]; 23.7 µM (active) in [11]; 7.94 µM (active) in experiment [17].

On to `CC(C)(C)C(=O)Oc1ccc2c(c1)nc(NC(=O)c1cccc([N+](=O)[O-])c1)n2CCCO`, for which the call in experiment [1], in experiment [4] and in experiment [9] was inactive. The figures for the max response in [2] and in experiment [3] were -9.39% and 7.62%, respectively. For the same compound, the Potency result in experiment [5], in [7], in [8] and in experiment [11] was “inactive” in each case.

With `CCn1c(C(=O)N(C2CC2)C2CC2)cc2c3c(ncn3C)c(Nc3cc(C)n(C)n3)nc21`, the max response in [1] is 3.88% and -9.32%; in [2] it was 2.37% and -28.6%; in experiment [3] it was 3.91% and 9.29%. Further, the Potency in experiment [4] was 23.5 µM (active). Besides, the Potency result in experiment [5], in experiment [7], in experiment [8], in experiment [10], in [11] and in experiment [17] was “inactive” each time. Moreover, the Potency result in [12] and in experiment [18] was “inactive” each time.

`COc1ccc(-c2coc3cc(O)cc(O)c3c2=O)cc1`: the max response in experiment [1] is 1.69%; in [2] it was 1.1%. The outcome in experiment [3] and in [9] was inactive. Moreover, the Potency result in experiment [5], in experiment [6], in experiment [7], in experiment [8], in [10] and in experiment [11] was “inactive” in each case.

Turning to `CON=C(C(=O)N[C@@H]1C(=O)N2C(C(=O)OCOC(=O)C(C)(C)C)=C(C=Cc3scnc3C)CS[C@H]12)c1csc(N)n1`, the call in [1], in experiment [2], in [4], in [19] and in experiment [9] was inactive. In addition, in experiment [3], the max response was 0.86%. Moreover, the Potency entry in experiment [5], in [6], in experiment [7], in experiment [8] and in [10] was “inactive” each time.

With `CC(C)(C(=O)NCC(F)(F)C(F)(F)F)C(=O)N[C@@H]1C(=O)Nc2ccccc2-c2ccccc21`, the max response in experiment [1] was -11.4%; in experiment [2], -2.21%. In addition, the compound was called inactive in [3], in [4] and in [9]. In addition, the Potency result in experiment [5] and in experiment [6] was “inactive” each time.

Take `O=C(O)[C@H]1O[C@H](Oc2cc3oc(-c4ccccc4)cc(=O)c3c(O)c2O)[C@H](O)[C@@H](O)[C@H]1O`: the max response in [1] was -6.52%; in experiment [2], -7.89%; in experiment [3], 2.26%; in [4], -17.6%. In addition, the Potency result in [5], in [7], in experiment [10] and in experiment [11] was “inactive” throughout.
